PubChem BioAssay (NCATS)
Inconclusive results are not listed. Calls come from the whole dose curve; as a rule, active = well fitted inhibition curve with a large enough effect; inconclusive = small, poorly fitted or top-dose-only effect, or effect the other way; inactive = flat fitted curve, though single readings scatter.

assay: qHTS for Inhibitors of Plasmodium falciparum (CP250) proliferation (AID 504320);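 note: plate controls were DMSO vehicle for no effect and 0.29 µM artemisinin control for full effect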; conditions: P. falciparum CP250 in erythrocytes, SYBR Green DNA, 72 h; series mostly up to 6.7 µM; activity change, negative = inhibition: at the top concentration
Method in brief: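 Parasite growth measured as SYBR Green DNA fluorescence (ex 485, em 535 nm) after overnight lysis following 72 h culture at 37 °C, 0.3% parasitemia, 2.5% hematocrit. Values normalized against DMSO and 0.29 uM artemisinin controls, with plate-stack correction.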

Activity change, negative = inhibition, inactive:
CCOC(=O)CN1C(=O)N[C@@H](c2cccc(C(F)(F)F)c2)[C@H](C(=O)OC)[C@H]1C 1.2%
C=CCOC(=O)N[C@H](C(C(=O)OC)=C(C)NCc1ccccc1)c1ccc(C)cc1 4.02%
C=C[C@@]1(C)CC[C@H](O)[C@H]2C(=O)CCC[C@H]21 6.1%
CCN1C(=O)N[C@H](c2ccc(Br)cc2)C(C(=O)OC)=C1C 1.4%
CCCCC1=CC2=CC(=O)C(C)(OC(=O)CC)C(=O)C2=CN1CCc1c[nH]c2ccccc12 (stereo not given) -0.824%
